From the supplement of paper PMC6555819

How the values were obtained:
Assay in all cases: PBM binding z-score (relative to random genomic background probes); higher = stronger binding; sequences stand for … in GC…GCGATTGACAGCGTAGAATGAAGG
[1] = tested on: FXR:RXRa (NR concentration 270 nM, RXRa partner concentration 90 nM)
In short: (§1)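 Each nuclear receptor dimer, without ligand, was incubated for 1 h on custom Agilent 4×180K protein-binding microarrays. Binding was detected with antibodies against each partner (one per run), and scanned fluorescence was regression-normalized. The binding z-scores are referenced to random human genomic background probes.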

[2] = tested on: LXRa:RXRa (NR concentration 270 nM, RXRa partner concentration 90 nM)
In short: as §1

[3] = tested on: LXRa homodimer (NR concentration 270 nM)
In short: as §1

[4] = tested on: LXRb:RXRa (NR concentration 270 nM, RXRa partner concentration 90 nM)
In short: as §1

[5] = tested on: LXRb homodimer (NR concentration 270 nM)
In short: as §1

[6] = tested on: PPARa:RXRa (NR concentration 270 nM, RXRa partner concentration 90 nM)
In short: as §1

[7] = tested on: PPARg:RXRa (NR concentration 180 nM, RXRa partner concentration 90 nM)
In short: as §1

[8] = tested on: PPARg:RXRa 270nM:90nM, anti-RXR (NR concentration 270 nM, RXRa partner concentration 90 nM)
In short: as §1

[9] = tested on: PPARg:RXRa 30nM:10nM, anti-RXR (NR concentration 30 nM, RXRa partner concentration 10 nM)
In short: as §1

[10] = tested on: PPARg:RXRa 90nM:30nM, anti-RXR (NR concentration 90 nM, RXRa partner concentration 30 nM)
In short: as §1

Sequence | PBM binding z-score [1] | PBM binding z-score [2] | PBM binding z-score [3] | PBM binding z-score [4] | PBM binding z-score [5] | PBM binding z-score [6] | PBM binding z-score [7] | PBM binding z-score [8] | PBM binding z-score [9] | PBM binding z-score [10]
CGTCCAAGGTCAGCTGGTCAGTGAAAGCGACGTG | 5.24 | 3.28 | -0.407 | 2.31 | -0.208 | 3.99 | 2.08 | 2.85 | 0.432 | 1.47
TCTCGGAGGACACGAAGGTTAGAGCTTTCCAGAG | 0.31 | -0.0717 | -0.684 | -0.246 | -1.26 | 0.397 | -0.0287 | 1 | 2.15 | 1.58
TCTGCTAGGACAGTTGGTCAGCTAACGAGCTGCC | -0.435 | -0.527 | -0.541 | -0.91 | -0.315 | -0.722 | -0.522 | -0.161 | 0.654 | 0.296
GCGACTGGGGCATCAGCAGGTTTCCATAACTTAA | -0.587 | -0.452 | -0.461 | 0.112 | -0.629 | 0.353 | 0.32 | 0.386 | -0.554 | -0.228
CCTCACGGGTCACTGACAGGTTATAGCATTTGGA | 4.72 | 3.72 | 0.511 | 3.24 | -0.196 | 4.66 | 3.37 | 3.34 | 0.625 | 1.85
CGAACGAGGGAATGAGTTGATAGCAAATGCCGAT | -0.82 | -0.749 | -0.474 | -1.01 | -0.729 | -1.17 | 0.578 | -0.457 | -0.284 | -0.51
TCAGACAGGTGACGGTAACTCAGGTACGCAGTCG | -0.0449 | 0.58 | -0.354 | 0.0924 | -0.599 | 0.857 | 0.69 | 1.72 | 3.16 | 2.51
CGTCAAAGTTCAAGGTAACGAAACAGAAAGCAGC | 6.35 | 5.77 | 2.25 | 3.3 | 0.914 | 4.7 | 4.6 | 5.48 | 2.22 | 4.42
ATATGTAGGTTCGCTGGGGTCATTCAGACTAGGC | 4.11 | 3.93 | 1.89 | 4.28 | 1.4 | 4.69 | 2.95 | 3.83 | 1.2 | 2.91
CATGCTAGGTCATGGTCAGCTAATCTACAGTATG | 3.66 | 3.18 | 0.549 | 1.79 | -0.0133 | 3.24 | 2.36 | 2.83 | 1 | 2.3
CAAACTAGGTCAAGAGTTCAAAGTCCGCTTCCCG | 5.67 | 5.69 | 6.24 | 4.15 | 1.05 | 6.1 | 9.08 | 7.81 | 6.8 | 8.19
TCTAGTTGGACACGGAGGTCACACACGACGGGTA | 2.81 | 2.85 | 2.1 | 2.85 | 0.421 | 3.68 | 2.46 | 3.05 | 3.26 | 2.88
CAAACTAGGTCTCGAAAGGTCAAAGTCGAATGAC | 4.95 | 5.78 | 5.59 | 5.49 | 1.63 | 5.51 | 5.33 | 5.32 | 2.94 | 4.72
CGAACTAGGTCAGAACAGCACAGTGAAGGATGAT | 0.904 | 0.613 | -0.229 | 0.425 | -0.2 | 3.25 | 5.34 | 4.59 | 1.73 | 3.54
CGTCAAAGTTCAACTAAGGTAACGTCAAGCACGC | 7.22 | 6.46 | 4.23 | 4.17 | 2.06 | 5.14 | 5.08 | 5.67 | 2.61 | 4.36
CGAACTAGGTCATCCAGGAAAGTGAATACATTGA | 4.43 | 2.64 | 0.469 | 2.15 | 0.453 | 5.01 | 7.91 | 6.29 | 4.25 | 5.91
TAGCCTAGGTCATTAGGCCAGTATAGTACGCATC | 3.64 | 2.91 | 0.7 | 1.88 | 0.111 | 3.31 | 3.34 | 3.34 | 1.05 | 2.14
TGTCAAAGTTCAAAGGTAACGGAAGTATCCACAC | 7.08 | 6.74 | 4.4 | 4.82 | 1.8 | 6.04 | 8.79 | 7.85 | 5.15 | 7.21
CCTGTTAGGTCATGGTCAGCTAATCTACAGTATG | 4.26 | 2.77 | 0.732 | 2.3 | 0.739 | 3.71 | 1.92 | 2.38 | 0.613 | 1.33
GCGACTGGGGCAAAGCAGCTTACCATAAGGTTGG | -0.808 | -0.965 | -0.698 | -0.42 | -1.09 | 0.229 | 1 | 1.18 | -0.326 | 0.688
TTACCAAGGAGAAGGTCGTTGATCCCTCTGTAGA | 1.21 | 1.19 | -0.0479 | 0.995 | -0.829 | 1.18 | 0.529 | 2.23 | 1.24 | 1.77
ACTAGCAGGCCAAGTGTCACTCAAGATTAGTCCG | -0.202 | -0.345 | -0.396 | -0.372 | -0.742 | 1.37 | 1.95 | 3.56 | 1.36 | 2.95
ACTTACGGGTCATCGAGGTTATAGCACGCGTATA | 6.76 | 4.95 | 0.924 | 4.29 | 0.569 | 5.8 | 5.44 | 5.54 | 2.13 | 4.43
CCTGCTAGGTCATTGTCAGCTAATCTACAGTATG | 3.88 | 2.99 | 0.878 | 1.84 | 0.257 | 2.94 | 1.29 | 2.14 | 0.169 | 1.22

Sequence | PBM binding z-score [1] | PBM binding z-score [2] | PBM binding z-score [3] | PBM binding z-score [4] | PBM binding z-score [5] | PBM binding z-score [6] | PBM binding z-score [7] | PBM binding z-score [8] | PBM binding z-score [9] | PBM binding z-score [10]
ATCTCTAGGTAACTAAGTTCAGTGAATGCCGAAC | 0.51 | 0.962 | 1.22 | 1.02 | 0.792 | 1.32 | 0.573 | 0.892 | 0.181 | 0.816
TCTTGAAGATCAAAGGTTAAGAAAGCCGAAGCCT | 1.84 | 2.29 | 0.0814 | 2.16 | -0.506 | 4.1 | 4.39 | 5.89 | 5.18 | 6.85
CGTCCAAGGTCATAGTAGGTCAGTGAAGACAGAT | 7.5 | 7.17 | 4.25 | 5.79 | 1.31 | 5.54 | 5.27 | 5.42 | 2.67 | 4.32
GATACAGGCTCAAGGCCAGAGTACGCGTATTGAT | -0.696 | -0.88 | -0.571 | -1.04 | -0.938 | -0.602 | 0.777 | 0.34 | -0.217 | -0.0733
TTACCAAGGTGAAGGTGGTTGATCCCTCTGTAGA | 0.468 | 0.457 | -0.29 | 0.0076 | -0.769 | 1.41 | 0.605 | 1.37 | 0.889 | 1.13
CCTACTGGGCCAAGGTCATTGTTCAGTCAAAGCA | 2.83 | 3.04 | 1.28 | 2.99 | -0.347 | 4.06 | 3.84 | 4.26 | 1.73 | 3.71
GGAACGAGGGCAAGTTGATAGCCGAGTTTGATGG | 0.943 | 0.357 | -0.311 | 0.355 | -0.62 | 1.94 | 0.924 | 1.09 | -0.224 | 0.405
ATCGAAAGGTCGAAGGGGAGTATACCCACCCGAA | 4.05 | 3.15 | 0.303 | 2.7 | 0.76 | 4.19 | 3.19 | 2.91 | 1.16 | 1.99
TAGCCTAGGTAAGATCGGGCCAGTATACGCTATA | -0.504 | -0.787 | -0.612 | -0.831 | -1.39 | -0.58 | 0.0812 | -0.494 | -0.743 | -0.292
TGAATGAGGTTAAAGATCAGGGAGCGTGGCGTCG | 2.85 | 2.34 | -0.379 | 1.14 | 0.0684 | 4.39 | 5.63 | 5.88 | 5.47 | 6.49
AATACAGTGTCATCGTAGGCCAGAGTACGCACAG | 0.397 | 1.79 | -0.224 | 0.401 | -0.022 | 0.815 | 1.05 | 0.517 | 0.42 | 0.495
CGAATTAGGTCATCCAGGACAGTGAATACATTGA | 4.75 | 3.32 | 0.829 | 2.55 | 0.231 | 5.11 | 7.49 | 6.52 | 3.78 | 6.07
TCATATAGGTCAAGGTGAAAGTCGAACGATATGA | 6.5 | 4.65 | 0.783 | 3.73 | 0.775 | 6.15 | 8.55 | 7.65 | 6.25 | 7.63
TCTGCCAGGTCAGTTGGTCAGCTAACGAGCTGCC | 1.42 | 0.919 | -0.414 | 0.653 | 0.604 | 1.61 | -0.0729 | 1.28 | 1.13 | 0.918
GCATATAGGTAATACAAGCTGAAAGTCCGATTGT | -0.216 | -0.314 | -0.237 | -0.399 | -0.434 | 0.493 | 0.856 | 0.592 | 0.14 | 0.385
TGACCAAGGTGAAAGGTCGTTGATGCACGCCTTG | 3.6 | 2.98 | 0.293 | 2.62 | -0.814 | 5.24 | 8.5 | 7.41 | 6.27 | 7.51
TCTCCTAGGTCAACGATGGTCAGCTAATCTGCTA | 4.13 | 3.59 | 0.622 | 2.49 | 0.781 | 3.76 | 2.68 | 3.76 | 3.64 | 3.51
GCGACTGGGGCAAAGCAGGTTTCCATAAGGTTGG | -0.319 | -0.518 | -0.852 | -0.284 | -0.53 | 0.542 | 0.609 | 0.674 | -0.401 | 0.205
CCTACTGGGGCAAAGGTTACCATACTCAGTACGA | 1.74 | 1.84 | 0.187 | 2.41 | -0.355 | 6.15 | 12.1 | 10 | 12.4 | 12.2
CCTTACGGGTCAAGATTATAGCACGGGTGGTACG | 4.99 | 3.15 | 0.00162 | 2.76 | 0.37 | 4.61 | 3.55 | 3.6 | 1.65 | 2.56
TCTGCTAGGTCAGTTGGTCAGCTTACGAGCTGCC | 0.94 | 0.456 | -0.755 | 0.14 | 0.216 | 1.29 | 0.177 | 1.69 | 0.977 | 1.39
TAGCCTGGGTCATTCAGGGGCCAGTATAGAAAGC | 3.88 | 2.28 | -0.548 | 2.04 | 0.00492 | 3.65 | 2.29 | 2.38 | 0.19 | 1.47
TTACCAAGGTGATAGGTCGTTGATGCACGCCTTG | 0.534 | 0.702 | -0.126 | 0.514 | -0.482 | 2.84 | 4.06 | 5.47 | 3.82 | 5.61
AGTATGAGGTTATACGTAGATCAGGGAAGAAAGT | 1.82 | 2.03 | 0.26 | 1.56 | 0.204 | 2.46 | 1.32 | 1.2 | 0.646 | 1.07
